This passage reports outcome results from PubChem BioAssay (Tox21).

Molecules are shown by their SMILES. Inconclusive results are not listed. Activity calls are given as the source filed them. Calls follow the shape of the dose curve; as a rule, active = well fitted activation curve with a large enough effect in the signal ratio in the repeat runs (not every such curve was filed as active); inconclusive = weak or mixed curves; inactive = flat fitted curve, though single readings scatter; the % refers to the signal ratio.

The nature of this assay: qHTS assay to identify small molecule agonists of H2AX (AID 1224845). The following applies: CHO-K1 phospho-H2AX Ser139 HTRF, 3 h; series mostly up to 154 µM. The source says:
National Center for Advancing Translational Sciences [NCATS]
NIH Chemical Genomics Center [NCGC]
U.S. Environmental Protection Agency [EPA]
National Institutes of Environmental Health Sciences [NIEHS]
National Toxicology Program [NTP]
U.S. Food and Drug Administration [FDA]
HTRF phospho-H2AX (Ser139) assay (Cisbio Bioassays, US) enables the quantitative detection of the histone variant H2AX when phosphorylated on serine 139. When double-stranded DNA breaks, either by ionizing radiation or endogenous physiological processes, H2AX becomes phosphorylated at Ser139. This phospho-Ser139 serves as a sensitive biomarker for the detection of such breaks, localizing the site of DNA repair. So, HTRF phospho-H2AX Ser139 is a pertinent assay to study genome stability, the cell cycle, DNA repair, and it serves as a biomarker for cancer, and to understand aging. Wild type CHO-K1 cells were used to identify the inducers of Phospho-H2AX Ser 139 from the Tox21 10K compound collections.
Tox21 Assay Protocol Summary:
The CHO-K1 cells suspended in culture medium containing 10% FBS were dispensed at 1000 cells/ 3 ul/well in 1536-well white wall/solid bottom plates (Greiner Bio-One North America, NC) using a Multidrop Combi (Thermo Fisher Scientific Inc., Waltham, MA). After the assay plates were incubated at 37C overnight, 23 nl of compounds at 15 concentrations (from 5-48 columns) or positive control (from 1 to 4 columns) were transferred to the assay plates using a Pintool station (Wako, San Diego, CA) into each well resulting in a final DMSO concentration of 0.76%. After 3hr incubation at 37C, 1 uL/well Supplemented Lysis buffer (diluted 100 fold blocking reagent in lysis buffer) (HTRF Phospho-H2A.X (S139) Assay kit from Cisbio US Inc., Bedford, MA) was added using a Flying Reagent Dispenser (FRD) (Aurora Discovery, CA). After 10sec spin at 1000 rpm in a plate centrifuge, the assay plates were incubated at room temperature for 30 min. Then followed by the addition of 1 uL/well detection buffer (containing a mixture of two antibodies, one labeled with cryptate, Anti pH2AX (S139)-K and another labeled with d2, Anti H2AX-d2) using FRD. After incubation at room temperature for 24 hr, the time resolved fluorescence at excitation 320 nm and emissions at 665 nm and 620 nm was measured using an Envision plate reader (PerkinElmer, Waltham, MA).
Regarding `CC(C=O)Cc1ccc(C(C)C)cc1` (stereo not given), the call was inactive. On to `NC(CS)C(=O)O` (stereo not given), for which the molecule was classed as inactive.

Turning to `Cc1nc(-c2ccc(OCC(C)C)c(C#N)c2)sc1C(=O)O`, the result was inactive. Regarding `c1ccc(SCCSc2ccccc2)cc1`, the molecule was classed as inactive. Consider `CSc1nc(NC2CC2)nc(NC(C)(C)C)n1`, for which the call was inactive.

Regarding `NCCN1CCNC1=O`, the molecule was classed as inactive. For the molecule `CCCCCCOC(=O)CC(CC(=O)OCCCCCC)(OC(=O)CCC)C(=O)OCCCCCC`, the molecule was classed as inactive. In the case of `NC(N)=NS(=O)(=O)c1ccc(N)cc1`, the molecule was called inactive. `O=[N+]([O-])c1ccc(CCO)cc1`: the molecule was called inactive. Turning to `CCOC(=O)[C@H](CCc1ccccc1)N[C@@H](C)C(=O)N1CCC[C@H]1C(=O)O`, the outcome was inactive. Turning to `N#CCN(CC#N)CCN(CC#N)CC#N`, the result was inactive. On to `O=C(CCOCCOCCOCCOCCC(=O)Nc1c(I)cc(I)c(C(=O)O)c1I)Nc1c(I)cc(I)c(C(=O)O)c1I`, for which the outcome was inactive. To `CC12CCC(CC1=O)C2(C)C` (stereo not given) belongs “inactive”. As for `CCCCCCC(=O)OCC`, the molecule was classed as inactive. In the case of `CCCCN(CCO)CCO`, the call was inactive.

Consider `O=C1OC(=O)c2cc([N+](=O)[O-])ccc21`, for which the call was inactive. With `C1C2OC2C2C1C1CC2C2OC12` (stereo not given), the outcome was inactive. For the molecule `CCCC(=O)O[C@]1(C(=O)CCl)[C@@H](C)C[C@H]2[C@@H]3CCC4=CC(=O)C=C[C@]4(C)[C@@]3(F)C(=O)C[C@@]21C`, the call was inactive. For `C=C(C)C(=O)NCCC[N+](C)(C)C`, the molecule was classed as inactive. Consider `N[C@@H](CS)C(=O)O`, for which the outcome was inactive.

Take `COc1cccc(Br)c1`: the molecule was called inactive. Regarding `Cc1ccccc1Br`, the result was inactive. To `CC(C)[N+](C)(C)CC(O)COc1cccc2ccccc12` (stereo not given) belongs “inactive”. Consider `Cc1cc(C)c(NC(=O)CN(CC(=O)O)CC(=O)O)c(C)c1Br`, for which the result was inactive.

As to `CCCC(C)C(=O)O` (stereo not given), the molecule was classed as inactive.

For the molecule `CCC(=O)c1cccc(Cl)c1`, the outcome was inactive. As for `C#CC(O)C(CC)CCCC` (stereo not given), the call was inactive.

As to `Cc1c(C)n(CCN(C)C)c2ccc(C(=O)OCCN(C)C)cc12`, the outcome was inactive. Next, `C=CC(=O)N1CCOCC1`: “inactive”; `CC(C)CCCC(C)NCCC(C)C` (stereo not given): “inactive”; `CC(C)(O)Cc1ccccc1`: “inactive”. For `CO[Si](OC)(OC)OC`, the outcome was inactive.

For the molecule `CCCC(C)CO` (stereo not given), the molecule was called inactive. To `NC(=O)Nc1nc2ccccc2[nH]1` belongs “inactive”. As for `NCCNC(=O)c1ccc(Cl)cn1`, the call was inactive. Turning to `C[C@H]1O[C@@H](n2cc(F)c(=O)[nH]c2=O)[C@H](O)[C@@H]1O`, the outcome was inactive. With `CCC(C)OC(=O)N1CCCCC1CCO` (stereo not given), the result was inactive. On to `CCC(C(=O)NC(N)=O)c1ccccc1` (stereo not given), for which the outcome was inactive.

Regarding `CN(C)C(=O)Nc1ccccc1`, the outcome was inactive. In the case of `c1ccc2cnncc2c1`, the result was inactive.
